Assay results published in PubChem BioAssay AID651813 (National Center for Advancing Translational Sciences (NCATS), 2012).
Hit rate of the full screen: of about 2,100 compounds, about 1,100 (52%) were called active. Roughly 27% stayed inconclusive and do not appear here. Calls follow the shape of the dose curve; as a rule, active = well fitted inhibition curve with a large enough effect; inconclusive = small, poorly fitted or top-dose-only effect; inactive = no such curve, though single readings can be large or run the other way. So high a share suggests a set chosen from earlier hits. This is one part of the list.

Target: DNA dC->dU-editing enzyme APOBEC-3G (Homo sapiens) (UniProt Q9HC16)
Sequence (Q9HC16 whole entry, looked up): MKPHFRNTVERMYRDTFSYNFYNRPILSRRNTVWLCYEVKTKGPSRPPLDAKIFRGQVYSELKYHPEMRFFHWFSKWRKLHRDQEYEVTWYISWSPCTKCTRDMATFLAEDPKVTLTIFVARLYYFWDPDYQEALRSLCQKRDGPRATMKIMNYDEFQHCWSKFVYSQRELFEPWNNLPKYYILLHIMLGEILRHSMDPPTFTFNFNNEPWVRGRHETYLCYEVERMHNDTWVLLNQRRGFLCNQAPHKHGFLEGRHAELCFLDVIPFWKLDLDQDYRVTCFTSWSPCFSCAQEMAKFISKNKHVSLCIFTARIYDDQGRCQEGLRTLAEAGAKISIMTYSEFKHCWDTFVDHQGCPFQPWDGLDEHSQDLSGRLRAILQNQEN
Assay: qHTS for inhibitors of Vif-A3G interactions: Cherry picks counterscreen;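 also: hits raise yellow fluorescence by blocking Vif-driven A3G-eYFP degradation; nearly all actives have a fitted effect of over 70% in size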;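 as to max response: max response given as percent of control signal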
Details: HeLa A3G-eYFP + Vif (tagged APOBEC3G with the HIV-1 protein that degrades it), eYFP fluorescence, 24 h
Method in brief: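 HeLa cells stably expressing A3G-eYFP and Vif were treated for 24 h at 37 deg C with compounds at several concentrations; yellow fluorescence (Ex 488 nm, Em 500-530 nm) read by Acumen Explorer, MG132 as positive control.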
Potency is read from the fitted curve at half-maximal effect.

Row | Structure (SMILES) | Potency | max response
1 | N#Cc1ccc(-c2cccs2)nc1SCc1c(F)cccc1Cl | 1.84 µM (active) | 
2 | CCOC(=O)N1CCc2c(sc3c2C(=O)NC(c2ccc(N(C)C)cc2)N3)C1 (stereo not drawn) | 4.11 µM (active) | 
3 | CN(C)c1ccc(/C=C/c2ccnc3ccc(I)cc23)cc1 | 5.17 µM (active) | 
4 | CCCN1C(=O)S/C(=C\c2ccc(N3CCOCC3)o2)C1=O | 2.23 µM (active) | 
5 | O=c1[nH]ncc2c3ccccc3n(Cc3cccc(Cl)c3)c12 | 18.4 µM (active) | 
6 | COc1ccc(S(=O)(=O)NCc2ccccn2)cc1NC(=O)c1ccccc1 | 15.8 µM (active) | 
7 | CCCOc1ccc(C(=O)Nc2cccc(NC(=O)c3ccc(Cl)cc3Cl)c2)cc1 | 16.4 µM (active) | 
8 | CCCCCCc1cc2cc(-c3nnc(-c4ccccc4)o3)c(=O)oc2cc1O | 1.98 µM (active) | 
9 | Cc1cc(C)nc(-n2nc(C)cc2NC(=O)c2ccc(F)cc2F)n1 |  | -9.45% (inactive)
10 | CCn1c(/C=C/c2ccc([N+](=O)[O-])o2)nc2ccccc2c1=O | 20.6 µM (active) | 
11 | CCOc1ccc(/C=N/NC(=O)c2cc3c(OC)cccc3[nH]2)cc1 |  | 2.03% (inactive)
12 | O=[N+]([O-])c1ccc(N/N=C/c2c[nH]c3ccccc23)cc1 | 16.4 µM (active) | 
13 | Cc1ccc(NC(=S)NC(=O)c2ccc(F)cc2)cc1S(=O)(=O)Nc1cccc(Cl)c1 |  | -21.2% (inactive)
14 | COc1ccc(-c2coc3cc4oc(=O)cc(-c5ccccc5)c4cc23)cc1F | 2.23 µM (active) | 
15 | CCCC(=O)Nc1nc2ccc(NC(=O)c3ccccc3F)cc2s1 | 15.8 µM (active) | 
16 | CCN(CC)C(=O)Cn1c(C)c(/C=C/c2cc[n+](C)cc2)c2ccccc21 | 15.8 µM (active) | 
17 | CN(C)CCOc1ccc2c(c1)C(=O)C(=Cc1ncc([N+](=O)[O-])n1C)C2 | 8.86 µM (active) | 
18 | CN(C)c1ccc(Nc2nc3ccccc3n3nnnc23)cc1 |  | -13.6% (inactive)
19 | CCOC(=O)CSc1nc2c(c(=O)[nH]1)C(C)(CC)Cc1ccccc1-2 (stereo not drawn) | 8.2 µM (active) | 
20 | Nc1c(C(=O)c2ccc(Cl)cc2)sc2nc3c(cc12)CCC3 | 16.4 µM (active) | 
21 | COc1ccc(C2=CC(c3ccc(N(C)C)cc3)n3nnnc3N2)cc1 (stereo not drawn) | 23.1 µM (active) | 
22 | O=C(c1[nH]c(C(F)(F)F)nc1-c1ccccc1)N1CCN(c2cccc(C(F)(F)F)n2)CC1 | 6.27 µM (active) | 

Row | Structure (SMILES) | Potency | max response
23 | CC(CC(=O)Nc1ccc2c(c1)c(=O)n(C)n2-c1ccccc1)c1ccccc1 (stereo not drawn) | 3.96 µM (active) | 
24 | O=C(CN1c2cccc3cccc(c23)S1(=O)=O)Nc1ccc(S(=O)(=O)N2CCOCC2)cc1 |  | -29.7% (inactive)
25 | CN1/C(=C\C=C2/SC(=S)N(CC(=O)O)C2=O)C(C)(C)c2ccccc21 |  | 52.2% (inactive)
26 | c1cc(SC2CCCCC2)cc(-c2nc3cnccn3c2NC2CCCCC2)c1 |  | 17.4% (inactive)
27 | Cc1c(N=C2N=C(NC(=O)c3cccs3)c3ccccc32)c(=O)n(-c2ccccc2)n1C | 12.5 µM (active) | 
28 | Cc1sc2ncn(CC(=O)NCc3ccccc3)c(=O)c2c1C |  | -26.2% (inactive)
29 | C/C(=N/NC(N)=S)c1ccc(Br)s1 |  | 13.4% (inactive)
30 | COc1ccc(/C=C2/CSC/C(=C/c3ccc(OC)c(OC)c3)C2=O)cc1OC | 5.59 µM (active) | 
31 | CCOc1cc(-c2nnc(SCC(=O)NCc3ccccc3)nc2-c2ccc(OC)c(OCC)c2)ccc1OC | 2.31 µM (active) | 
32 | O=C(Cc1nc2ccccc2[nH]c1=O)c1ccc(Cl)cc1 | 1.03 µM (active) | 
33 | N#CCSc1ccccc1NC(=O)COc1ccc(-c2nnco2)cc1 | 12.5 µM (active) | 
34 | Cc1ccc(C)c2nc3sc(C(=O)N4CCOCC4)c(N)c3cc12 | 17.7 µM (active) | 
35 | COC(=O)c1ccc(NC(=O)CC2Nc3cc(C)c(C)cc3NC2=O)cc1 (stereo not drawn) | 20.6 µM (active) | 
36 | Cc1cccc(N2CCN(C(=O)c3ccncc3)CC2)c1C | 12.5 µM (active) | 
37 | Cc1ccc2c(c1)C=CC(C#N)N2C(=O)c1ccccc1 (stereo not drawn) | 4.98 µM (active) | 
38 | N#CC1=C(N)Oc2c(sc3ccccc23)C1c1ccco1 (stereo not drawn) | 12.5 µM (active) | 
39 | COc1cccc(-c2ccc3c(N)c(C(=O)c4ccc(Cl)cc4)sc3n2)c1 | 20.6 µM (active) | 
40 | O=C(N/N=C\C=C\c1ccc([N+](=O)[O-])o1)c1cccs1 | 14 µM (active) | 
41 | Cc1cc(/C=C2\SC(=S)N(Cc3ccco3)C2=O)c(C)n1-c1cccnc1 | 9.2 µM (active) | 
42 | COc1ccc(Nc2nc3cc(C)ccc3cc2C#N)c(OC)c1 | 1.58 µM (active) | 
43 | Cc1ccc2nsnc2c1NC(=O)c1ccc(-c2cc(Cl)ccc2Cl)o1 | 14 µM (active) | 
44 | O=C(N/N=C/c1ccc2c(c1)OCO2)c1cccc2ccccc12 | 9.94 µM (active) | 

Row | Structure (SMILES) | Potency | max response
45 | C/C(=N\Nc1nccnc1Cl)c1ccc(Cl)c(Cl)c1 |  | -0.872% (inactive)
46 | CC(C)(C)NC(=S)N/N=C\c1ccc(-c2ccc([N+](=O)[O-])cc2)o1 | 10.3 µM (active) | 
47 | CC[n+]1ccccc1/C=C1\Sc2ccc(C)cc2N1C | 20.6 µM (active) | 
48 | CCCCN1C(=O)/C(=C2/Sc3ccccc3N2C)S/C1=N\c1ncn[nH]1 | 20.6 µM (active) | 
49 | CCN1C/C(=C/c2cccc([N+](=O)[O-])c2)C(=O)/C(=C/c2cccc([N+](=O)[O-])c2)C1 | 5.59 µM (active) | 
50 | CCOc1cc(N(CC)CC)ccc1/C=C(/C#N)c1nc2ccccc2[nH]1 |  | 57.6% (inactive)
51 | Cc1ccc2nc(SCC(=O)Nc3ccc4sc(C)nc4c3)c(C#N)cc2c1 | 18.4 µM (active) | 
52 | CC1(C(=O)NCc2ccco2)Cc2c(-c3cccc(C(N)=O)c3)ccnc2O1 (stereo not drawn) | 7.04 µM (active) | 
53 | COCCNC(=O)C(=O)Nc1ccc2c(c1)N(S(=O)(=O)c1cccs1)CCC2 | 6.27 µM (active) | 
54 | Cc1ccc(C)c(Cn2c(=O)n(CCCC(=O)NCc3ccco3)c(=O)c3sccc32)c1 | 14 µM (active) | 
55 | O=C(c1ccccc1F)n1c2c(c3ccccc31)CCCC2 | 15.8 µM (active) | 
56 | CCC(=O)NC(c1ccc(OC)cc1)c1c(O)ccc2ccccc12 (stereo not drawn) | 9.94 µM (active) | 
57 | Cc1cccc(N2CCN(Cc3cn(C)nc3-c3ccccc3F)CC2)n1 | 5.59 µM (active) | 
58 | O=c1c2ccccc2nc(/C=C/c2ccc([N+](=O)[O-])o2)n1CCCO | 10.3 µM (active) | 
59 | CCN(CC)c1ccc2cc(C(N)=O)c(=N)oc2c1 |  | 60.6% (inactive)
60 | COc1cc2c(cc1OC)C1=CC(=O)C(=O)N1C(C)(C)C2 | 14 µM (active) | 
61 | Cc1cccc2[nH]cc(/C=C3/C=Nc4ccccc43)c12 | 18.4 µM (active) | 
62 | COc1cccc(Nc2ncccc2C(=O)NCc2ccccc2)c1 | 19.8 µM (active) | 
63 | CN(C)c1ccc(/C=C2\SC(N3CCCCC3)=NC2=O)cc1 | 20.6 µM (active) | 
64 | COc1ccc(N(C)S(=O)(=O)c2cccc3cccnc23)c(OC)c1 | 14 µM (active) | 
65 | CC1C/C(=C/c2cccs2)C(=O)/C(=C/c2cccs2)C1 (stereo not drawn) |  | 14.5% (inactive)
66 | C=CCOC(=O)C1=C(C)Nc2nnnn2C1c1cccs1 (stereo not drawn) |  | -7.35% (inactive)

Row | Structure (SMILES) | Potency | max response
67 | CCOc1ccc(C2CC(c3c(O)c4ccccc4oc3=O)=NN2c2ccccc2)cc1OC (stereo not drawn) | 5.17 µM (active) | 
68 | CSc1nc2ccccc2cc1/C=C(\C#N)c1ccccc1 | 6.27 µM (active) | 
69 | Cn1c(=O)c2cc(NC(=O)NCc3ccccc3)ccc2n1C/C=C/c1ccccc1 | 15.8 µM (active) | 
70 | CC1=C/C(=C\C=C(C#N)C#N)N(C)c2ccccc21 | 2.06 µM (active) | 
71 | O=C(Cn1ncc(Cl)c(Cl)c1=O)NC(=O)NC1CCCCC1 | 14 µM (active) | 
72 | O=[N+]([O-])c1ccc(N/N=C\c2cccn2-c2ccccc2)nc1 | 15.8 µM (active) | 
73 | Cc1cc(C(F)(F)F)c(C#N)c(SCC(=O)Nc2nc3ccccc3s2)n1 | 18.4 µM (active) | 
74 | COc1ccc(-c2[nH]ncc2N=Nc2ccccc2)cc1 | 8.86 µM (active) | 
75 | CN(C)c1ccc(/C=C2\C(=N)N3N=C(CC(=O)N4CCCCC4)SC3=NC2=O)cc1 | 4.61 µM (active) | 
76 | COc1cc(SC)ccc1C(=O)N1CCN(c2ccccc2OC)CC1 | 5.59 µM (active) | 
77 | Cc1ccc(C2=NN(C(=O)c3cccs3)C(c3ccccc3O)C2)cc1 (stereo not drawn) |  | 20.9% (inactive)
78 | O=C1/C(=C\c2cc([N+](=O)[O-])ccc2O)SC(=S)N1Cc1ccc(Cl)cc1 | 18.4 µM (active) | 
79 | Cc1cccc(C(=O)Nc2nnc(C3=COCCO3)o2)c1 |  | -1.82% (inactive)
80 | COc1ccc(CCNC(=O)CC2(CC3=NS(=O)(=O)c4ccccc4N3)CCCC2)cc1OC |  | -1.6% (inactive)
81 | Cc1ccc(/C=C2/NC(=O)N(Cc3ccccc3)C2=O)s1 | 20.6 µM (active) | 
82 | CC1=CN2C(=N)/C(=C/c3ccc([N+](=O)[O-])o3)C(=O)N=C2S1 | 17.7 µM (active) | 
83 | O=c1cc(-c2ccccc2)[nH]c2ccccc12 | 3.14 µM (active) | 
84 | CCOC(=O)N1C/C(=C\c2ccccc2)C(=O)/C(=C/c2ccccc2)C1 | 8.86 µM (active) | 
85 | COc1cc(/C=C2\SC(=Nc3cccnc3)NC2=O)cc(OC)c1OC |  | -29.3% (inactive)
86 | CN(C)c1ccc(/C=C/c2cc[n+](C)cc2)cc1 | 12.5 µM (active) | 
87 | CCCNC(=O)c1ccccc1NC(=O)c1ccc2c(c1)NC(=O)C(C)S2 (stereo not drawn) | 7.04 µM (active) | 
88 | CN1C2=CC=CC=CC2=[N+](C)C12C([N+](=O)[O-])=CC(=[N+]([O-])[O-])C=C2[N+](=O)[O-] (stereo not drawn) |  | -21% (inactive)
